Drawing on the supplement of paper PMC6555819, this text covers PBM binding z-score for 6 sequences.

What all share (experiment): PBM binding z-score (relative to random genomic background probes); higher = stronger binding; sequences stand for … in GC…GCGATTGACAGCGTAGAATGAAGG
Experiment [1] relates to FXR:RXRa (NR concentration 270 nM, RXRa partner concentration 90 nM). A digest of the protocol: (§1)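 Regression normalization was applied to scanned fluorescence from custom Agilent 4×180K protein-binding microarrays. Before scanning, arrays were incubated 1 h with ligand-free nuclear receptor dimers, and binding was detected with antibodies against each partner (one per run). Binding z-scores use the random background probes as reference.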

In experiment [2] the test system is LXRa:RXRa (NR concentration 270 nM, RXRa partner concentration 90 nM). A digest of the protocol:
as §1

The test system of experiment [3] is LXRa homodimer (NR concentration 270 nM). A digest of the protocol: as §1
The subject of experiment [4] is LXRb:RXRa (NR concentration 270 nM, RXRa partner concentration 90 nM). A digest of the protocol: as §1
Experiment [5] deals with LXRb homodimer (NR concentration 270 nM). In short, it runs like this: as §1
Experiment [6] concerns PPARa:RXRa (NR concentration 270 nM, RXRa partner concentration 90 nM). In short, it runs like this:
as §1

The test system of experiment [7] is PPARg:RXRa (NR concentration 180 nM, RXRa partner concentration 90 nM). In short, it runs like this:
as §1

Experiment [8] concerns PPARg:RXRa 270nM:90nM, anti-RXR (NR concentration 270 nM, RXRa partner concentration 90 nM). A digest of the protocol: as §1
Experiment [9] concerns PPARg:RXRa 30nM:10nM, anti-RXR (NR concentration 30 nM, RXRa partner concentration 10 nM). In short, it runs like this:
as §1

Experiment [10] relates to PPARg:RXRa 90nM:30nM, anti-RXR (NR concentration 90 nM, RXRa partner concentration 30 nM). A digest of the protocol:
as §1

Experiment [11] relates to PPARg:RXRa DBDmut IVT, anti-RXR (DBD mutation: RXRa K156A/R161A, NR concentration 270 nM, RXRa partner concentration 90 nM). In short, it runs like this: as §1
Experiment [12] concerns PPARg:RXRa IVT, anti-PPARg (NR concentration 270 nM, RXRa partner concentration 90 nM). A digest of the protocol:
as §1

The subject of experiment [13] is PPARg DBDmut:RXRa IVT, anti-PPARg (DBD mutation: PPARg1 K132A/R137A, NR concentration 270 nM, RXRa partner concentration 90 nM). In short, it runs like this: as §1
Experiment [14] has as its system PPARg DBDmut IVT, anti-PPARg (DBD mutation: PPARg1 K132A/R137A, NR concentration 270 nM). In short, it runs like this: as §1
Experiment [15] relates to PPARg homodimer (NR concentration 180 nM). A digest of the protocol:
as §1

The subject of experiment [16] is PXR:RXRa (NR concentration 270 nM, RXRa partner concentration 90 nM). In short, it runs like this: as §1
The subject of experiment [17] is PXR homodimer (NR concentration 270 nM). In short, it runs like this: as §1
For experiment [18], the system named is RARa:RXR (NR concentration 270 nM, RXRa partner concentration 90 nM). In short, it runs like this:
as §1

For experiment [19], the system named is RARa homodimer (NR concentration 270 nM). A digest of the protocol:
as §1

Experiment [20] relates to RARb:RXRa (NR concentration 270 nM, RXRa partner concentration 90 nM). In short, it runs like this: as §1

GTCCCAAGGTGAATAGGTCGTTGATGAGTAGGCG: the PBM binding z-score in experiment [1] was 0.85; in [2], 0.873; in [3], -0.08; in experiment [4], 0.623; in [5], -0.403; in experiment [6], 2.26. Besides, the PBM binding z-score turned out to be 1.19 in experiment [7]; 1.4 in experiment [8]; 0.109 in experiment [9]; 0.815 in experiment [10]; 1.17 in experiment [11]; 2.18 in experiment [12]. Also, the PBM binding z-score was -0.477 in experiment [13]; -0.0374 in [14]; 1.53 in [15]; 0.817 in experiment [16]; 0.264 in experiment [17]; 2 in [18]. In addition, the PBM binding z-score stood at 0.909 in experiment [19] and 2.12 in [20].

ACTAGCAGGCCAAGTTTGGGTCACTGAAACAAAG: the PBM binding z-score in [1] was 0.428; in [2], 0.0569; in experiment [3], -0.409; in experiment [4], 0.671; in experiment [5] it was -0.515; in [6] it was 1.52. The PBM binding z-score in [7] is 0.0239; in experiment [8] it was 0.587; in experiment [9], -0.227; in experiment [10], -0.112; in experiment [11] it was 0.913; in experiment [12], 1.45. Further, the PBM binding z-score in [13] was -0.659; in experiment [14], -0.796; in [15] it was 0.506; in experiment [16] it was 0.641; in experiment [17], -0.0145; in [18], 1.25. The results for the PBM binding z-score in experiment [19] and in experiment [20] were -0.321 and 2, respectively.

As for CAAACTAGGTCACCGGAAGGACAAAGTCCGCATG, the PBM binding z-score came to 4.67 in [1]; 3.57 in [2]; 0.547 in experiment [3]; 2.71 in experiment [4]; 0.36 in experiment [5]; 5.63 in experiment [6]. Moreover, the PBM binding z-score is 9.49 in [7]; 7.51 in experiment [8]; 6.09 in [9]; 7.18 in [10]; 8.34 in experiment [11]; 9.2 in experiment [12]. Moreover, the PBM binding z-score was found to be 4.33 in experiment [13]; 1.54 in experiment [14]; 2.4 in [15]; 2.89 in experiment [16]; 0.127 in experiment [17]; 4.17 in [18]. The PBM binding z-score in experiment [19] amounted to 0.734; in experiment [20], 4.69.

In the case of AGAACGAGGGCACTCTGAGTTGATAGCAGAGTAG, the PBM binding z-score was 0.473 in experiment [1]; 0.561 in [2]; -0.613 in experiment [3]; -0.0145 in [4]; -0.411 in experiment [5]; 1.35 in experiment [6]. Also, the PBM binding z-score in experiment [7] is 1.21; in experiment [8], 1.19; in [9] it was -0.0176; in experiment [10] it was 0.277; in experiment [11], 3.52; in experiment [12] it was 2.74. Besides, the PBM binding z-score in experiment [13] is 0.243; in experiment [14], -0.0516; in experiment [15] it was -0.209; in experiment [16], 1.14; in experiment [17] it was -0.0913; in [18], 0.301. For the same sequence, the results for the PBM binding z-score in [19] and in experiment [20] were -0.677 and 1.84, respectively.

Regarding CCTACTGGGCCACGAAAGGTCATTTATTCAGTGA, the PBM binding z-score in [1] amounted to 3.85; in experiment [2], 5.32; in experiment [3] it was 6.04; in experiment [4] it was 4.6; in experiment [5], 1.31; in experiment [6] it was 4.47. Moreover, the PBM binding z-score in experiment [7] was found to be 4.58; in [8], 4.66; in experiment [9], 1.87; in [10], 4.02; in [11] it was 5.5; in experiment [12], 5.64. For the same sequence, the PBM binding z-score is -0.2 in [13]; -0.0827 in experiment [14]; 2.68 in [15]; 5.07 in experiment [16]; 2.29 in [17]; 4.64 in experiment [18]. Besides, the PBM binding z-score in experiment [19] was determined as 1.05; in experiment [20], 3.78.

For TCGAGGAGGTTAGTCGGGGCATTCAGCCAACATA, the PBM binding z-score in experiment [1] was 0.421; in [2], 0.675; in [3], -0.136; in experiment [4], 1.21; in experiment [5], -0.337; in experiment [6], 1.43. For the same sequence, the PBM binding z-score is -0.118 in experiment [7]; 0.893 in experiment [8]; 1.23 in experiment [9]; 0.779 in experiment [10]; 1.28 in experiment [11]; 0.923 in experiment [12]. Also, the PBM binding z-score in experiment [13] is -0.713; in experiment [14], -1.04; in [15] it was 0.777; in experiment [16], 1.05; in experiment [17], 0.348; in experiment [18], 0.897. The results for the PBM binding z-score in [19] and in experiment [20] were -0.313 and 1.01, respectively.
